Results as given in PubChem BioAssay (NCI).
The panel holds about 83,000 compounds, 20% with a hit somewhere; the sample as a whole holds those more often.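 Plates (96-well) were seeded with cells, treated with compound at one concentration, and incubated for 48 hours before percent growth was determined.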 The source made the active and inactive calls. How the source made its calls: active means growth percent below 10; inactive means the rest.

Tests used:
Experiment in all cases: NCI-60 one-dose screen, 48 h (100 = growth as untreated, 0 = no growth, -100 = all killed)
Settings in all cases: 10 µM unless noted
[1] = tested on: DU-145 prostate
[2] = tested on: K-562 leukemia
[3] = tested on: MALME-3M melanoma
[4] = tested on: MDA-MB-231 breast
[5] = tested on: RXF 393 renal
[6] = tested on: SF-268 CNS
[7] = tested on: SF-295 CNS
[8] = tested on: SF-539 CNS
[9] = tested on: UACC-257 melanoma
[10] = tested on: M14 melanoma
[11] = tested on: HCT-15 colon
[12] = tested on: HT29 colon
[13] = tested on: SNB-75 CNS
[14] = tested on: SNB-19 CNS
[15] = tested on: U251 CNS
[16] = tested on: PC-3 prostate
[17] = tested on: SK-MEL-5 melanoma
[18] = tested on: UACC-62 melanoma
[19] = tested on: LOX IMVI melanoma
[20] = tested on: SK-MEL-28 melanoma

Measured: growth

Cc1ccccc1NC(=O)c1sc2nc3c(cc2c1N)CCCC3
active: [8] 8.72% | [12] 7.53%
inactive: [1] 25.2% | [2] 17.6% | [3] 53.9% | [4] 52.5% | [5] 14.2% | [6] 49.6% | [7] 16.4% | [9] 40.7% | [10] 27% | [11] 25% | [13] 37.8% | [14] 30.9% | [15] 23% | [16] 29.9% | [17] 20.5% | [18] 27.6% | [19] 40.5% | [20] 75.1%

Cc1ccccc1NC(=O)Cn1cc(CN2CCN(c3ccnc4cc(Cl)ccc34)CC2)nn1
inactive: [1] 105% | [2] 70% | [3] 109% | [4] 83.1% | [5] 102% | [6] 92.6% | [7] 100% | [8] 97.8% | [9] 109% | [10] 101% | [11] 98.5% | [12] 105% | [13] 85.8% | [14] 93.3% | [15] 100% | [16] 81.4% | [17] 91.2% | [18] 84.3% | [19] 97.7% | [20] 100%

[2H]C([2H])([2H])Oc1ccc(/C=C/C(=O)/C=C(/C=C/c2ccc(OC([2H])([2H])[2H])c(OC([2H])([2H])[2H])c2OC([2H])([2H])[2H])OB(F)F)c(OC([2H])([2H])[2H])c1OC([2H])([2H])[2H]
inactive: [1] 68.8% | [2] 29.3% | [3] 57% | [4] 75.1% | [5] 83.8% | [6] 88.8% | [7] 97.2% | [8] 77.7% | [9] 53.5% | [10] 61.2% | [11] 39.6% | [12] 38.5% | [13] 57.1% | [14] 83% | [15] 47.7% | [16] 67.6% | [17] 92.4% | [18] 56.5% | [19] 13.2% | [20] 73.3%

COc1ccc(/C=C\c2cc(OC)c(OC)c(OC)c2)cc1OCC(=O)Nc1nc2ccccc2s1
active: [1] -27.3% | [7] 9.97% | [12] 1.98% | [17] -64%
inactive: [2] 15.6% | [3] 49.7% | [4] 21.8% | [5] 20.6% | [6] 24.1% | [8] 11.8% | [9] 54.4% | [10] 27.6% | [11] 23% | [13] 30.3% | [14] 43.8% | [15] 13.9% | [16] 31.1% | [18] 28% | [19] 11.5% | [20] 65.4%

CCNCCNc1c(C)c(-c2ccc(C(F)(F)F)cc2)c(C#N)c2nc3ccccc3n12
inactive: [1] 99.1% | [2] 54.8% | [3] 109% | [4] 90.9% | [5] 90.4% | [6] 80.8% | [7] 91.4% | [8] 82.7% | [9] 79.6% | [10] 56.1% | [11] 78.6% | [12] 77.3% | [13] 57.6% | [14] 78.6% | [15] 78.8% | [16] 76.1% | [17] 87.2% | [18] 92.4% | [19] 82.5% | [20] 103%

Nc1ncnc2c1N=C(c1ccc([N+](=O)[O-])cc1)CC(c1ccc3c(c1)OCO3)N2 (stereo not given)
inactive: [1] 94.6% | [2] 93.4% | [3] 107% | [4] 75% | [5] 75.6% | [6] 90.1% | [7] 67.5% | [8] 85.7% | [9] 116% | [10] 119% | [11] 103% | [12] 97.3% | [13] 69.1% | [14] 83.6% | [15] 89% | [16] 72.6% | [17] 80.2% | [18] 77.9% | [19] 85.3% | [20] 108%

O=C(OCc1ccc2c(Br)cc(Br)c(O)c2n1)N1CCN(C(=O)c2cc3ccccc3[nH]2)CC1
inactive: [1] 48.9% | [2] 21.7% | [3] 51.5% | [4] 46.3% | [5] 41% | [6] 31.6% | [7] 21.3% | [8] 47.9% | [9] 31.5% | [10] 30% | [11] 19.6% | [12] 59.6% | [13] 40.5% | [14] 31.6% | [15] 12.9% | [16] 27.5% | [17] 35.5% | [18] 19% | [19] 28.7% | [20] 58.1%

COC(=O)[C@H]1Cc2c([nH]c3ccccc23)[C@H](c2ccc3c(c2)OCO3)N1
inactive: [1] 101% | [2] 99.3% | [3] 99.8% | [4] 98.5% | [5] 109% | [6] 96.3% | [7] 99.8% | [8] 92.8% | [9] 107% | [10] 108% | [11] 100% | [12] 106% | [13] 74.8% | [14] 96.4% | [15] 96.8% | [16] 93.2% | [17] 101% | [18] 88.1% | [19] 93.6% | [20] 108%

COC(=O)c1nc(-c2ccccc2)oc1S(=O)(=O)NCC(c1ccc(Cl)cc1)N1CCCCC1 (stereo not given)
inactive: [1] 97.9% | [3] 99.1% | [4] 72.2% | [5] 82.7% | [6] 82.5% | [7] 102% | [8] 88.1% | [9] 88% | [10] 38% | [11] 49.1% | [12] 45.8% | [13] 79% | [14] 81.1% | [15] 59.6% | [16] 58.3% | [17] 86% | [18] 85.5% | [19] 43.9% | [20] 99.7%
active: [2] 9.15%

CC(=O)[C@H]1CC[C@]2(C)[C@@H]1CC[C@@H]1[C@@]3(C)C/C(=C/c4cccnc4)C(=O)C(C)(C)[C@@H]3CC[C@]12C
inactive: [1] 85.3% | [2] 30.3% | [3] 82.6% | [4] 83.9% | [5] 97.7% | [6] 79.7% | [7] 89.8% | [8] 97.6% | [9] 63.4% | [10] 71.8% | [11] 54.4% | [12] 57.1% | [13] 106% | [14] 87.1% | [15] 60.7% | [16] 26.9% | [17] 38.9% | [18] 59.9% | [19] 87.6% | [20] 94.9%

CN(C)c1ccc(/C=N/NC(=O)CSc2nc3sc4c(c3c(=O)n2-c2ccccc2)CCCCC4)cc1
active: [5] -6.22% | [13] -2.33% | [15] 5.23% | [16] -23.4% | [18] 8.03%
inactive: [1] 14.9% | [2] 63.8% | [3] 35.5% | [4] 43.8% | [6] 57.3% | [7] 19.1% | [8] 34.6% | [9] 64.8% | [10] 46.6% | [11] 43.8% | [12] 45.8% | [14] 48.8% | [17] 46.2% | [19] 37.1% | [20] 47.4%

C=C(C)[C@@H]1CCC[C@]2(C(=O)OC)CC[C@]3(C)[C@@H](CC[C@@H]4[C@@]5(C)CCCNC(C)(C)[C@@H]5CC[C@]43C)[C@@H]12
inactive: [1] 105% | [2] 55.4% | [3] 79.6% | [4] 85.5% | [5] 90.9% | [6] 93.4% | [7] 104% | [8] 98.7% | [9] 98.9% | [10] 97% | [11] 93.1% | [12] 56.5% | [13] 91.7% | [14] 88.3% | [15] 94.1% | [16] 74.1% | [17] 90% | [18] 87.8% | [19] 97.8% | [20] 94.3%

CC1(C)C2=C(C(=O)N1Cc1ccccc1)C(c1ccco1)N(C(=O)C1CCC1)CCN2 (stereo not given)
inactive: [1] 110% | [2] 110% | [3] 105% | [4] 95.5% | [5] 136% | [6] 96.5% | [7] 108% | [8] 101% | [9] 95.6% | [10] 103% | [11] 109% | [12] 106% | [13] 83.7% | [14] 98.9% | [15] 100% | [16] 95.2% | [17] 105% | [18] 91.7% | [19] 96.8% | [20] 115%

O=C(Nc1ncc(Cc2ccc(Cl)cc2)s1)C1=NCCCCN1
inactive: [1] 105% | [2] 95.4% | [3] 102% | [4] 110% | [5] 119% | [6] 103% | [7] 102% | [8] 102% | [9] 108% | [10] 104% | [11] 98.9% | [12] 102% | [13] 102% | [14] 106% | [15] 106% | [16] 101% | [17] 99.8% | [18] 97.7% | [19] 98.7% | [20] 108%

Cc1[nH]c(C(=O)Nc2ccccc2OC2CCNC2)c(Cl)c1Cl (stereo not given)
inactive: [1] 93.5% | [2] 52.2% | [3] 97.5% | [4] 54.4% | [5] 76.8% | [6] 75.7% | [7] 95.5% | [8] 85.6% | [9] 107% | [10] 98.5% | [11] 77.7% | [12] 77.8% | [13] 65.2% | [14] 85.3% | [15] 64.4% | [16] 80.2% | [17] 85.8% | [18] 68.1% | [19] 30.7% | [20] 106%

NCCNc1ccc([N+](=O)[O-])cc1
inactive: [1] 126% | [2] 92.4% | [3] 115% | [4] 122% | [5] 123% | [6] 110% | [7] 128% | [8] 107% | [9] 115% | [10] 106% | [11] 108% | [12] 101% | [13] 96.2% | [14] 101% | [15] 102% | [16] 105% | [17] 118% | [18] 106% | [19] 105% | [20] 108%
